DT40 TDP1 no CPT: qHTS for Inhibitors of human tyrosyl-DNA phosphodiesterase 1 (TDP1): qHTS in cells in absence of CPT | DT40 Tdp1-/- hTDP1 cells, no CPT, ATP luminescence, 48 h | Potency, µM (series often up to 46.2 µM), inactives show top-dose activity change, negative = growth inhibition, actives largely listed as inhibitors | 420,000 tested, 15% active | AID 686978, 2013; note: % is set by controls: 0 for no effect and ±100 for the full control effect; nearly all actives have a fitted effect of over 55% in size
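Seeded 400 DT40-hTDP1 cells/well (vehicle DMSO, no 20 nM CPT); pinned compounds; ≥48 hr at 37 °C; CellTiter-Glo luminescence as viability measure.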
HT1080 IDH1KD tx: qHTS for induction of synthetic lethality in tumor cells producing 2HG: qHTS for the HT-1080-IDH1KD cell line. HT-1080 IDH1 knockdown viability, ATP luminescence, 48 h. Potency, µM (doses to about 46.1 µM), for the others: at the highest dose activity, negative = toxicity, usual class: cytotoxic. 360,000 tested, 2% active. AID 686971, 2013;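 note: 0% = DMSO wells and -100% = cell-free medium wells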
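Luminescent ATP read-out (CellTiter-Glo, 10 min at room temperature) after 48 h compound exposure at 37 °C gave viability of IDH1-knockdown HT-1080 cells. Activity was normalised to DMSO and cell-free wells, then fitted as concentration-response curves.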
TGFb SMAD3 inh: qHTS for Inhibitors of TGF-b | 410,000 tested, 1.2% active | Potency, µM (highest dose often 46.1 µM), for the others: at the top dose activity, negative = inhibition, hits mostly inhibitors | HepG2 CAGA-GFP TGF-b/SMAD3 reporter, GFP fluorescence, 18 h; TGF-beta stimulated, 500 pg/mL final; note: % is set by controls: 0 for no effect and ±100 for the full control effect; nearly all actives have a fitted effect of over 65% in size
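TGF-beta reporter screen: HEPG2 CAGA-GFP, 1% FBS, 500 pg/mL TGF-beta final, 18 h; per-cell GFP summed per well; curves fitted and categorized by class.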
HT1080-NT tox: qHTS for induction of synthetic lethality in tumor cells producing 2HG: qHTS for the HT-1080-NT fibrosarcoma cell line; Potency, µM (top dose mostly 46.1 µM), for inactives: at the highest dose activity, negative = less viability, most hits filed as cytotoxic; HT-1080-NT fibrosarcoma viability, CellTiter-Glo ATP luminescence, 48 h; 360,000 tested, 1.6% active;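 note: NT is the 2HG producing partner of a matched IDH1 knockdown line; 0% = DMSO-treated cells and -100% = media-only wells without cells; nearly all actives have a fitted effect of over 55% in size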
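Toxicity toward the 2HG-producing NT line was scored as %Activity, normalised to DMSO and no-cell wells, from CellTiter-Glo luminescence after 48 hours' treatment.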
HepG2 tox: qHTS for Inhibitors of TGF-b: Cytotox Counterscreen; HepG2 CAGA-GFP viability, ATP luminescence, 18 h; Potency, µM (titrated, usually from 46.1 µM), inactives show at the highest dose activity change, negative = cytotoxicity, most hits filed as cytotoxic; 410,000 tested, 0.76% active; AID 588856, 2011
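HepG2 CAGA-GFP cells (1000/well, DMEM with 1% FBS) received compound, then TGF-beta at 500 pg/mL final, and were incubated 18 hours at 37 degrees C. Viability was read by CellTiter-Glo luminescence. Media-only wells were set as complete cell-killing and DMSO as no toxicity.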
DT40 TDP1 CPT: qHTS for Inhibitors of human tyrosyl-DNA phosphodiesterase 1 (TDP1): qHTS in cells in presence of CPT. chicken DT40 Tdp1-/-;hTDP1 cells + 20 nM CPT, ATP luminescence, 48 h. Potency, µM (series often up to 46.2 µM), for the others: at the highest dose activity change, negative = growth inhibition, usual class: inhibitors. 420,000 tested, 12% active; note: % is set by controls: 0 for no effect and ±100 for the full control effect; nearly all actives have a fitted effect of over 55% in size
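Chicken DT40 Tdp1-/- cells stably complemented with human TDP1 were seeded at 400 cells/well in medium containing 20 nM camptothecin, exposed to pin-transferred compounds, and grown at 37 °C for at least 48 hr. Viability was read as ATP luminescence.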
Numbers without * were called inactive; ? = inconclusive; . = no result given; ! = a repeat was not active; [ ] = another dose, or the depositor's remark. The list is not random: actives were taken first. Their share in the collection is about 17%. Calls come from the whole dose curve; as a rule, active = well fitted curve in the direction sought with a large enough effect; inconclusive = small, poorly fitted or top-dose-only effect, or another doubt; inactive = no such curve, though single readings can be large; an effect the other way counts as inactive or inconclusive. Potency is the fitted concentration of half-maximal effect.

SMILES	DT40 TDP1 no CPT	HT1080 IDH1KD tx	TGFb SMAD3 inh	HT1080-NT tox	HepG2 tox	DT40 TDP1 CPT
CN1CCC(C2(O)c3ccccc3CCc3ccccc32)CC1	?	2.6%	14.8%	1.8%	12.6%	18.4µM*
Brc1ccccc1-n1nnc(-c2cnc3ccccc3c2)n1	18.4µM*	-8.7%	?	-10.6%	-36.6%	?
Fc1ccc(-c2nnc3ccc(N4CCc5ccccc5C4)nn23)cc1	8.2µM*	-20.0%	20.4%	-0.2%	1.0%	9.2µM*
CCC1CCc2c(sc(NC(=O)C3c4ccccc4Oc4ccccc43)c2C(=O)OC)C1 (stereo not drawn)	10.3µM*	.	-24.6%	.	-22.5%	?
C=C(C)C(=O)OC[C@@H]1CCC[N@+]2(C)CCCCC12 (stereo partly drawn)	4.3%[9.04 µM]	.	.	.	.	2.2%[9.04 µM]
CC1CCc2cc(F)ccc2N1S(=O)(=O)c1ccc(Cl)nc1 (stereo not drawn)	?	?	0.0%	-13.0%	2.9%	14.6µM*
COc1ccc(OC)c(Nc2nc(NCc3ccco3)nc(N)c2[N+](=O)[O-])c1	?	-2.1%	?	-3.5%	-18.8%	-5.7%
Cc1cnccc1CNC(=O)C1CCC(=O)N(Cc2ccc(Cl)cc2)C1 (stereo not drawn)	20.3%	17.5%	?	8.3%	2.1%	12.4%
CC(C)CN(CC(C)C)c1nn[nH]n1	-16.9%	-0.7%	-0.6%	15.5%	3.0%	13.8%
COC(=O)c1cc(OC)c(OC)cc1NC(=O)c1cc(C(C)(C)C)oc1C	-1.1%	8.2%	16.8%	?	-38.2%	?
O=C(c1ccco1)N1CCN(C(=O)c2ccc(-c3ccc(Cl)cc3)o2)CC1	?	9.7%	?	11.1%	-19.8%	18.4µM*
c1nc(NC2CCNCC2)c2cc(-c3ccoc3)ccc2n1	-9.5%	.	.	.	.	?
COc1cccc(CNC(=O)c2cccc(S(=O)(=O)N3CCN(c4ccc(F)cc4)CC3)c2)c1	?	-4.9%	?	1.8%	1.9%	?
COc1ccc(C(C)=O)cc1CN1C(=O)C(Cc2ccccc2)ON=C1c1ncccc1C (stereo not drawn)	?	15.2%	-11.9%	0.7%	3.3%	20.6µM*
CCCc1c(-c2ccc(Cl)cc2)ncn1CCc1ccccc1OC	5.8µM*	?	.	?	.	6.51µM*
CCN(CC)C(=S)S	?	.	.	.	.	23.7µM*
CCOc1ccc(NC(=O)CCC(=O)N/N=C(\C)c2cccs2)cc1	15.3%	-3.2%	-4.4%	-1.6%	-0.5%	-17.5%
CCOC(=O)C1C(=O)C=C(c2ccc(C)cc2)CC1c1ccc([N+](=O)[O-])cc1 (stereo not drawn)	13µM*	5.3%	-18.4%	0.5%	3.1%	?
Cc1nc2c(c(=O)c3ccccc3n2C)c(=O)n1-c1ccc(F)cc1	?	2.0%	-1.6%	-0.2%	-28.2%	-4.6%
CSc1nc2n(n1)C(c1cccs1)C1=C(CCCC1=O)N2 (stereo not drawn)	-3.7%	2.5%	32.0%	5.3%	5.5%	4.5%
Cc1ccc2cccc(S(=O)(=O)Nc3ccc4c(c3)OCO4)c2n1	-2.2%	-3.3%	?	6.1%	-3.8%	-3.3%
Cc1ccc(S(=O)(=O)N2CCn3cccc3C2C)cc1 (stereo not drawn)	-24.8%	-7.8%	?	-0.2%	-33.8%	-4.6%
C=CCNC(=O)c1onc(CSc2cccc(OC)c2)c1C(=O)NCC=C	-27.7%	-4.9%	5.4%	-0.3%	-14.3%	-6.7%
CC1CN=C(N(C(=O)Nc2ccccc2)c2ccc(F)cc2)S1 (stereo not drawn)	-16.0%	7.3%	2.0%	5.6%	1.1%	-18.0%
O=C(CN1C(=O)CSc2ccc(S(=O)(=O)N3CCOCC3)cc21)NCc1ccc(F)cc1	5.9%	6.5%	14.0%	11.5%	4.0%	-9.1%
SMILES	DT40 TDP1 no CPT	HT1080 IDH1KD tx	TGFb SMAD3 inh	HT1080-NT tox	HepG2 tox	DT40 TDP1 CPT
CCCSc1ccc([C@H]2N[C@@](Cc3ccccc3)(C(=O)OC)[C@H]3C(=O)N(CC)C(=O)[C@@H]23)cc1	18.4µM*	2.4%	-1.8%	9.2%	-2.3%	18.4µM*
Cc1[nH]c2ccccc2c1CN1CCC(Cc2ccccc2)CC1	2.59µM*	23.1µM*	?	?	-92.4%	2.59µM*
Nc1c(C(=O)Nc2ccc(Cl)c(C(F)(F)F)c2)sc2nc(-c3ccncc3)ccc12	10.3µM*	.	?	.	-20.5%	?
CCCCn1nnnc1C1(C)CCC(=O)N1Cc1ccc(C)cc1 (stereo not drawn)	-9.5%	14.3%	.	27.2%	.	5.0%
O=C(Nc1ccc(N2CCOCC2)c(Cl)c1)c1cc2ccccc2o1	20.6µM*	?	0.0%	?	12.4%	14.6µM*
CC(C)c1ccc(NC(=O)c2ccc3oc(=O)c(S(=O)(=O)c4ccc(F)cc4)cc3c2)cc1	7.31µM*	.	-12.3%	.	-6.0%	?
COC(=O)C1=C(C(=O)OC)[C@@H]2N(C)c3ccccc3[C@@]23C[C@@H](C(=O)OC)N(C(=O)c2cc(C)oc2C)C3=N1	-5.2%	-5.5%	9.1%	-19.9%	-7.1%	-14.0%
CC(C)c1ccc(S(=O)(=O)c2cc3cc(Br)ccc3oc2=O)cc1	?	13µM*	-19.6%	13µM*	5.1%	-14.8%
Cc1cc(C(=O)OCC(N)=O)c(C)n1-c1ccccc1	?	-5.3%	-5.5%	-7.1%	7.9%	?
C/C(=N\NC(=O)C1COc2ccccc2O1)c1cc2ccccc2o1 (stereo not drawn)	-22.8%	13.1%	-12.5%	7.5%	-2.6%	-5.1%
CCOc1ccc(OCC)c(NC(=O)c2nnn(CC(=O)Nc3cc(Cl)ccc3OC)c2N)c1	-18.8%	.	?	.	-6.1%	-14.5%
O=C(Nc1ccc2c(c1)OCCO2)c1ccccc1	-25.2%	-4.8%	6.3%	-7.1%	-26.3%	-26.8%
CCOc1ccc(C(=O)N2CCc3cc(OC)c(OC)cc3C2)cc1OCC	29.1µM*	?	12.3%	-10.0%	-23.5%	?
CCCc1nn2c(=O)cc(COC(=O)c3ccccc3NC(=O)COc3ccccc3F)nc2s1	?	.	0.0%	.	-0.5%	?
